The list is not random: actives were taken first. Their share in the collection is about 2.7%.
CHT inh = inhibitors of human choline transporter CHT; High affinity choline transporter 1 (Homo sapiens), Q9GZV3; CHT-expressing cells, membrane potential dye, choline response; active compounds read low; B-score at 10 µM; 310,000 tested, 0.86% active; AID 488975, 2010;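 active = B-score over 3 SD under the library average, and starting fluorescence ratio not unusually high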;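 note: choline stimulus applied at its EC90 after an EC20 pre-addition; B-score computed on integrated fluorescence ratio after choline addition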
Target sequence (Q9GZV3 whole entry, looked up): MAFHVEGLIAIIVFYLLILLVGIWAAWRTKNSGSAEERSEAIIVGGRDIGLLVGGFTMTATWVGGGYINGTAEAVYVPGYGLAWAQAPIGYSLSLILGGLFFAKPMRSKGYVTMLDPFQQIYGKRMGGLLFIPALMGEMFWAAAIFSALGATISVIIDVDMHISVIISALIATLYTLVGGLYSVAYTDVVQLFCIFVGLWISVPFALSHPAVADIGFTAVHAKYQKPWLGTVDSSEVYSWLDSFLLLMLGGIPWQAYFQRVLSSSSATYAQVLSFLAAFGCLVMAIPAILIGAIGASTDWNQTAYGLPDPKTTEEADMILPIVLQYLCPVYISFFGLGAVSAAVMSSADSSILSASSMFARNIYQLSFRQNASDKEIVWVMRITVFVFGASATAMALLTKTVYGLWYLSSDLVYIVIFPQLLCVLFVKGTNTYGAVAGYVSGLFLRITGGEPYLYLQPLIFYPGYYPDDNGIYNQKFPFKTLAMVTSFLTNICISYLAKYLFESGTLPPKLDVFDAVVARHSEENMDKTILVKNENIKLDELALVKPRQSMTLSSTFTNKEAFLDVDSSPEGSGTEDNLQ
ANO1 block = TMEM16A chloride channel inhibitors, primary screen, cell-based, HTS; normalized B-score (activity score, 25-100; higher = stronger inhibition) at 10 µM; HEK293 TMEM16A/YFP iodide influx fluorescence, ionomycin; 310,000 tested, 1.2% active;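 active = ratio plate-corrected score three or more library SD toward inhibition, starting fluorescence score within five deviations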;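 note: score derived from kinetic fluorescence span divided by baseline fluorescence per well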
TMEM16A act = TMEM16A chloride channel activators or potentiators, primary screen, cell-based, HTS. HEK293 TMEM16A/YFP-H148Q/I152L, iodide quench fluorescence; active compounds read low. B-score at 10 µM. 340,000 tested, 0.3% active. Anoctamin-1 (Mus musculus), Q8BHY3;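 active = fluorescence-ratio B-score plate-corrected deviation score at least 3 library SD below zero, with starting fluorescence score within 5 deviations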;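 note: channel opened by trigger with iodide after compound preincubation; score built on the fluorescence ratio of max minus min over baseline; more negative score means more quench and so TMEM16A activation or potentiation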
CHT PAM = CHT positive allosteric modulators, primary screen, cell-based, membrane potential dye, choline EC20; High affinity choline transporter 1 (Homo sapiens), Q9GZV3; CHT-expressing cells; active compounds read high; LV-AA mutant CHT in HEK293 cells; B-score at 10 µM; 310,000 tested, 0.49% active; AID 488977, 2010;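 active = initial fluorescence not abnormally high and integrated response B-score, plate-corrected, over 3 SD above library mean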
IDE act = human IDE activators in live cells, primary screen, fluorescence polarization, HEK cells, FAbeta-B substrate | Insulin-degrading enzyme (Homo sapiens), P14735 | FAbeta-B cleavage; 0% vehicle, 100% cell-free pure enzyme wells | activation, % at 5.96 µM | 340,000 tested, 0.073% active | AID 493087, 2011;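 active = activation above the mean of all tested compounds plus 3 SD, set per screening campaign, cut at about 17% in these data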
IDE cell inh = human IDE inhibitors in live cells, primary screen, fluorescence polarization, HEK cells, FAbetaB substrate; FAbetaB cleavage; inhibition, % at 5.59 µM; 320,000 tested, 0.41% active;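 active = percent inhibition above the average of all tested compounds plus 3 SD, set per screening campaign, cut at about 16% in these data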;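 note: IDE supplied by intact live HEK cells; FP after avidin binding of uncleaved biotin substrate so inhibition keeps polarization high; 0% = DMSO wells and 100% = 60 µM reference IDE inhibitor Ii1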
TMEM16A reconf = TMEM16A chloride channel inhibitors, confirmation, cell-based, re-confirmation; shares compounds with ANO1 block; HEK293 TMEM16A/YFP-H148Q, iodide quench fluorescence; ionomycin added to raise cell calcium; inhibition, % at 10 µM; 2,300 tested, 39% active; AID 652189, 2013;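 active = mean duplicate percent inhibition, scaled so buffer wells are 0 and the reference blocker 100, over three buffer SD above buffer mean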
HEK293 Ca mobil = calcium mobilization in TMEM16A/YFP HEK293 cells, confirmation, counter-screen for TMEM16A inhibitor project. Fluo4 calcium mobilization. 2,300 tested, 2% active. shares compounds with ANO1 block. calcium response (% of ionomycin), % at 10 µM. AID 652231, 2013;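 active = duplicate-averaged calcium signal over 20% of the ionomycin maximum, relative to buffer baseline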;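 note: each well's signal is peak minus trough fluorescence divided by its pre-addition baseline; 0% = buffer wells and 100% = ionomycin wells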
Parental YFP cnt = iodide YFP quench changes in parental YFP-HEK293, counter-screen for TMEM16A inhibitor project, cell-based. shares compounds with ANO1 block. ionomycin. YFP ratio F(max-min)/F0 at 10 µM. 2,300 tested, under 10 active. AID 652233, 2013;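 active = yellow fluorescent protein signal ratio exceeding the buffer control mean by over 5 SD of those controls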;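 note: ratio is mean of duplicate wells from kinetic YFP trace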
ClC-1 rat inh = ClC-1 chloride channel inhibition, selectivity assay for TMEM16A inhibitor project, cell-based, voltage-dependent ClC-1. 2,300 tested, under 10 active. shares compounds with ANO1 block. ratio percent, % at 10 µM. CHO ClC-1-YFP, iodide influx fluorescence quench; iodide control reads 0, buffer control 100. AID 652236, 2013;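 active = duplicate-mean ratio percent above the mean of iodide-only control wells, which defines zero, plus 5 of their SD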;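 note: higher percent means stronger block of ClC-1 iodide influx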
* hit, by the source's call; i = inactive; · = not tested or not shown.

SMILES	CHT inh	ANO1 block	TMEM16A act	CHT PAM	IDE act	IDE cell inh	TMEM16A reconf	HEK293 Ca mobil	Parental YFP cnt	ClC-1 rat inh
Cc1cc(=O)[nH]c(Nc2ccccc2C)n1	i	i	i	i	-1	4	·	·	·	·
NC(=O)c1ccsc1NC(=O)COc1ccccc1	i	25*	i	i	-3	-2	i	i	-0.9	-9
COc1ccc(CNCCS(=O)(=O)NN2CCOCC2)cc1	·	·	i	·	2	·	·	·	·	·
CC1CCN(C(=O)C(NS(=O)(=O)c2cccc3nsnc23)c2ccccc2)CC1 (centres undefined)	i	i	i	i	7	-1	i	i	-1.4	-18
COc1ccc(N(CC(=O)NC2CCCC2)C(=O)Cn2nnc(-c3ccc(C)cc3)n2)cc1	i	25*	i	i	7	-2	i	i	-0.93	-4
O=C(NCc1ccc(N2CCCC2=O)cc1)Nc1cccc(Cl)c1	i	25*	i	i	-5	7	i	i	-1.1	-6
COc1ccccc1NS(=O)(=O)c1ccc(C)c(C(=O)NCC(c2cccs2)N2CCOCC2)c1 (centres undefined)	·	·	i	·	3	·	·	·	·	·
CC12CCC(=O)C=C1CCCC2=O (centres undefined)	·	·	i	·	2	·	·	·	·	·
NC(=O)c1cc(-c2ccccc2)nc(N2CCOCC2)n1	i	i	i	i	1	-8	·	·	·	·
CCCc1cc(=O)[nH]c(SCC(=O)Nc2cc(S(=O)(=O)N3CCCCC3)ccc2Cl)n1	·	·	i	·	2	·	·	·	·	·
COc1ccc(C(=O)N=C2SC3CS(=O)(=O)CC3N2c2ccc(C(C)=O)cc2)cc1 (centres undefined)	i	i	i	i	3	0	·	·	·	·
CCOC(=O)c1ccc(NC(=O)C2CCCN(S(=O)(=O)c3ccc(F)cc3)C2)cc1 (centres undefined)	i	25*	i	i	3	1	18%*	i	-1.1	-4
Cc1sc2ncnc(N3CCN(S(=O)(=O)c4ccc(F)cc4)CC3)c2c1C	i	100*	i	i	2	7	i	i	-0.98	-10
Cc1ccc(C)c(OCC(=O)Nc2nc3ccc([N+](=O)[O-])cc3s2)c1C	i	100*	i	i	-2	-2	i	i	-1	-24
CN(C)CCCNc1ncnc2oc(-c3ccccc3)c(-c3ccccc3)c12	i	i	i	i	-3	0	·	·	·	·
Cc1ccc(-c2nc3ccc(C(=O)O)cc3nc2-c2ccc(C)cc2)cc1	i	25*	i	i	2	-3	i	i	-1.1	-18
OC(COc1ccc2ccccc2c1Br)Cn1ccnc1 (centres undefined)	i	25*	i	i	3	8	i	i	-1	-1
CCOC(=O)C(C#N)(Cc1ccc2ccccc2n1)Cc1ccc2ccccc2n1	·	·	i	·	3	·	·	·	·	·
CCN(Cc1nc(-c2ccccc2)no1)C(=O)c1ccco1	i	i	i	i	4	7	·	·	·	·
O=C(Cc1ccc2c(c1)CCCC2)Nc1ccc2ccccc2c1	i	i	i	i	0	11	·	·	·	·
Cc1cc(C)c2c(N)c(C(=O)N/N=C/c3cccnc3)sc2n1	i	i	i	i	·	1	·	·	·	·
CC(C)(C)c1cc(C(c2cccnc2)N2CCN(CCO)CC2)cc(C(C)(C)C)c1O (centres undefined)	i	100*	i	i	-19	6	68%*	i	-1.1	-42
COc1ccccc1-c1nc(C#N)c(N2CCC(Cc3ccccc3)CC2)o1	i	100*	i	i	4	-4	i	i	-1.1	-15
CCOC(=O)[C@@H]1[C@H]2COc3ccccc3[C@@H]2N2C(=O)N(c3ccc(Cl)cc3)C(=O)[C@]12C	i	i	i	i	4	6	·	·	·	·
COc1ccccc1N(CC(=O)NCCSCc1cccc(C)c1)S(=O)(=O)c1ccccc1	i	25*	i	i	0	-1	i	i	-0.96	-18
SMILES	CHT inh	ANO1 block	TMEM16A act	CHT PAM	IDE act	IDE cell inh	TMEM16A reconf	HEK293 Ca mobil	Parental YFP cnt	ClC-1 rat inh
CCC(=O)c1ccc(OCC(O)CN2CCN(S(=O)(=O)c3ccc(NC(C)=O)cc3)CC2)cc1 (centres undefined)	i	i	i	i	2	2	·	·	·	·
COc1ccccc1C(=O)NCCN=C1NS(=O)(=O)c2ccccc21	i	i	i	i	-1	1	·	·	·	·
CC1CC(C)CN(C(=O)c2cccc(N3C(=O)c4ccccc4C3=O)c2)C1 (centres undefined)	·	·	i	·	4	-1	·	·	·	·
CC(C)(Oc1ccc(Cl)cc1)C(=O)OCn1nnc2ccccc2c1=O	i	100*	i	i	4	3	i	32%*	-1.1	-1
Cc1ccc(C(=O)Nc2nc(=O)n(C(=O)c3ccccc3C)s2)cc1	i	25*	i	i	6	0	26%*	i	-0.97	-10
CCOC(=O)c1c(NC(=O)CSc2nnc(-c3ccccc3C)n2C)sc(C(C)=O)c1C	i	25*	i	i	1	-1	i	i	-0.79	-12
N#C/C(=C\c1ccc(Sc2nc3ccccc3[nH]2)o1)c1ccccc1	i	100*	i	i	0	2	22%*	i	-0.93	-20

Compound activity deposited in PubChem by several laboratories.
